From PubChem BioAssay AID1159580 (chemical genetic matrix, 2015)
Hit rate of the full screen: of about 5,500 compounds, about 2,000 (36%) were called active. Inconclusive results (about 18%) are left out. No stated cut-off is given here; in the data, active means normalized growth mostly below about 0.91 (no sharp cut-off); inconclusive means no clear call, values can overlap the other calls; inactive means mostly above about 0.92. The list shows a part of the results.

Assay: chemical genetic growth profiling, strain panel (AID 1159580);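 further: tested at 20 µM; growth read once vehicle control cultures reached saturation at 30 °C; 1 = growth at the plate median or of vehicle wells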
Conditions: S. cerevisiae deletion strains, growth OD

Measured: normalized growth

C[N+](C)(C)CC#CCN1CCCC1=O
inactive: locus YAL040C, strain CLN3, stronger effect = lower value 0.99 | locus YCL061C, strain MRC1 (second series), stronger effect = lower value 0.996 | locus YDR150W, strain NUM1, stronger effect = lower value 1.01 | locus YDR363W, strain ESC2, stronger effect = lower value 1 | locus YER002W, strain NOP16, stronger effect = lower value 0.985 | locus YGR078C, strain PAC10, stronger effect = lower value 0.991 | locus YMR307W, strain GAS1, stronger effect = lower value 1.01 | locus YNL153C, strain GIM3, stronger effect = lower value 0.994 | locus YNL175C, strain NOP13, stronger effect = lower value 0.996 | locus YNL197C, strain WHI3, stronger effect = lower value 0.996 | locus YNL224C, strain SQS1, stronger effect = lower value 0.996 | locus YNL322C, strain KRE1, stronger effect = lower value 1 | locus YOR083W, strain WHI5 (second series), stronger effect = lower value 1.01
